Inconclusive results are not listed. Values without a mark were called inactive. Active and inactive are the calls of the source. The call rests on the fitted dose curve; in most records, active means well fitted inhibition curve with a large enough effect; inconclusive means small, poorly fitted or top-dose-only effect; inactive means no such curve, though single readings can be large or run the other way.
These compounds were tested against Cytochrome P450 3A4 (Homo sapiens) (UniProt P08684) (assay: qHTS Assay for Inhibitors and Substrates of Cytochrome P450 3A4 (AID 884; further: nearly all actives have a fitted effect of over 50% in size)). Conditions: recombinant CYP3A4, Luciferin-PPXE luminescence; series mostly up to 57.1 µM.
Cytochrome P450 3A4 (Homo sapiens), sequence (P08684 whole entry, looked up): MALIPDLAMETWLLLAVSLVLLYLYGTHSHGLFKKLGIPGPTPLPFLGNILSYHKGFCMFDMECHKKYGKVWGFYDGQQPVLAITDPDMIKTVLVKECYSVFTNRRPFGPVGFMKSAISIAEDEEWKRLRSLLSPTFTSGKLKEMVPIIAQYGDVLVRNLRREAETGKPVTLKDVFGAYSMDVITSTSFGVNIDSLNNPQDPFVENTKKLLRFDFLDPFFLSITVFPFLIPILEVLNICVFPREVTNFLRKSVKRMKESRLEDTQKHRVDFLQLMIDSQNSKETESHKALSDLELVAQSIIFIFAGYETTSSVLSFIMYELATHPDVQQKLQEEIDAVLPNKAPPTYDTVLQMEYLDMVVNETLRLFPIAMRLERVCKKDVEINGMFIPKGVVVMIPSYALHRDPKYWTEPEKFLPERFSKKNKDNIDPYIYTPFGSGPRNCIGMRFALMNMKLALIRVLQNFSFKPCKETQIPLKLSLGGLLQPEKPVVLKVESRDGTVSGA
Procedure, shortened: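 20 nM human CYP3A4 with 25 uM Luciferin-PPXE (at KM) in 200 mM KPO4, preincubated 10 min with compound; NADPH regeneration started a 60 min RT reaction. Luciferin detected by luminescence, normalized to 57 uM ketoconazole as full inhibition.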
On the % scale 0 is the no-effect control and ±100 the full control effect; potency means the concentration at half of the fitted maximal effect.

Compound	Potency	activity change, negative = inhibition
COC(=O)NC/C=C\c1nc(CC/C=C\C(=O)O[C@H]2C[C@H]3CC(=O)O[C@@H](/C=C\CC(C)C)C[C@@H]4CC[C@H](C)[C@H](C[C@@H](OC)C[C@H](C2)O3)O4)co1	5.01 µM (active)	
CC(C)=CCCC1(C)C=Cc2c(O)c3c(c(CC=C(C)C)c2O1)OC12C(CC4CC1C(C)(C)OC2(C/C=C(/C)C(=O)O)C4O)C3=O (stereo unspecified)	inactive	
COc1cc2c(cc1OC)[C@@H]1C(=O)c3ccc(OC)c(CC=C(C)C)c3OC1CO2 (stereo partly specified)	3.16 µM (active)	
c1ccc(CN2CCC3(CCc4ccccc43)CC2)cc1	inactive	
COc1cc2c(cc1OC)[C@@H]1C(=O)c3ccc4c(c3OC1CO2)CC(C(C)C)O4 (stereo partly specified)	25.1 µM (active)	
COc1ccc(-c2oc3cc(OC)ccc3c(=O)c2O)cc1	12.6 µM (active)	
CC(=O)OCc1ccc2c(c1)OCO2	10 µM (active)	
O=C(OC1Cc2c(O)cc(O)cc2OC1c1cc(O)c(O)c(O)c1)c1cc(O)c(O)c(O)c1 (stereo unspecified)	20 µM (active)	
C[C@@]12CC[C@@H]3[C@@H](CC[C@H]4C[C@@H](O)CC[C@]43C)[C@H]1CC[C@@H]2c1cc(C(F)(F)F)n[nH]1		103% [at 11.4 µM]
CC(C)CCCC1(C)C=Cc2c(O)c3c(c(CCC(C)C)c2O1)OC12C(CC4CC1C(C)(C)OC2(CCC(C)C(=O)O)C4O)C3=O (stereo unspecified)	inactive	
CC(=O)OCC(=O)[C@@]1(O)CCC2C3CC[C@H]4CC(O)CC[C@@]4(C)C3C(=O)C[C@]21C (stereo partly specified)	12.6 µM (active)	

Source: PubChem BioAssay (NCATS)
